The supplement of paper PMC10849652
Of roughly 7,900 targets only a part is listed; those with a hit were picked by preference. About 0.6% of all pairs of compound and target were hits. A number with no mark means an inactive call.

Compound: c1cn2cc(-c3ccc4cn[nH]c4c3)nc(Nc3ccc(N4CCOCC4)cc3)c2n1 [entospletinib]
Assay: log2 fold change, soluble protein after heating vs DMSO (PISA); higher = thermal stabilisation; K562 cells, 10 uM, 30 min; active = over 0.2 and 3.5 SD of the protein, either way, in both replicates (recomputed)
In short: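 K562 cells at 2×10^6 cells/mL were exposed to 10 μM compound for 30 min, then aliquots were heated for 3 min across 48°C-58°C, pooled, and extracted in PBS containing 0.5% NP-40 at 4°C. The supernatant after 21,000xg for 90 min was taken as soluble protein and measured by TMTpro 16plex LC-MS/MS with channel sums equalised. Thermal stability is reported relative to control samples, with values from duplicates. Fold changes are given on a log2 scale.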

UniProt P51790, sequence (P51790 whole entry, looked up): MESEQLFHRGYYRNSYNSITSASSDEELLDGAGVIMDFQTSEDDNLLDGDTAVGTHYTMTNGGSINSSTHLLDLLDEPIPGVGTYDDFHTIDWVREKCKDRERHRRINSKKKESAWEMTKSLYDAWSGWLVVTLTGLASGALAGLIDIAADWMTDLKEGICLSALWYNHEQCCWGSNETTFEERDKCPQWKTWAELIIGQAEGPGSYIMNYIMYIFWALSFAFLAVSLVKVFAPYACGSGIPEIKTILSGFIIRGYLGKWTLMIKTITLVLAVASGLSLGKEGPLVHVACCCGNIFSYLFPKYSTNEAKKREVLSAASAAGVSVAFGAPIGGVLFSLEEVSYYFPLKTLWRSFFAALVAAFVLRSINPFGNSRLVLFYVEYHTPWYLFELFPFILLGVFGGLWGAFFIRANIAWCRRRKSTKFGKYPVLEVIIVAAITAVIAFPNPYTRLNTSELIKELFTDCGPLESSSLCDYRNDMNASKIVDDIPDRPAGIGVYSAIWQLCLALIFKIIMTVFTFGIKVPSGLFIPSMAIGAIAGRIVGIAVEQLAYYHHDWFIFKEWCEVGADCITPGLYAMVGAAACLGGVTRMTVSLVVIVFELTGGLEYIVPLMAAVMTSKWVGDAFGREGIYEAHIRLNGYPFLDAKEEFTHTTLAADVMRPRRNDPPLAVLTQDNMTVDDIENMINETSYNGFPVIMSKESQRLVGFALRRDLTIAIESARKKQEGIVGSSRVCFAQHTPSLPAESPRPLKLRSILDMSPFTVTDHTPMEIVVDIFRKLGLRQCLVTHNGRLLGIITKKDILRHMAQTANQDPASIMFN
UniProt O95628, sequence (O95628 whole entry, looked up): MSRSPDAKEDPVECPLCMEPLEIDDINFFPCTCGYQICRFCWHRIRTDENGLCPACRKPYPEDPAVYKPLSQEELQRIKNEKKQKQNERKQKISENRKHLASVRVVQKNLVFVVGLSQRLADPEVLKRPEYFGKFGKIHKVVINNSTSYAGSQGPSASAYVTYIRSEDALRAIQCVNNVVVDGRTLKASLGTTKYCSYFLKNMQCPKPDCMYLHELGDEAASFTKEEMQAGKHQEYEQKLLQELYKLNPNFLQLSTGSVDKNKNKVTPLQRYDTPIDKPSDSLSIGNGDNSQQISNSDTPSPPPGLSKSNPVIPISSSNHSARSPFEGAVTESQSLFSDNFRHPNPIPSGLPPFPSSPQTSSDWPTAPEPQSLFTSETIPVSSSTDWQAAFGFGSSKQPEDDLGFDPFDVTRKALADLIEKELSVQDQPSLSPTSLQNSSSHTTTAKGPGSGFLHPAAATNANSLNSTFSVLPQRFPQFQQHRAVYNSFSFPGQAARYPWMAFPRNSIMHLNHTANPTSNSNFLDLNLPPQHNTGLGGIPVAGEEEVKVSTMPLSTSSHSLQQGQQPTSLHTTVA
UniProt Q7Z4R8, sequence (Q7Z4R8 whole entry, looked up): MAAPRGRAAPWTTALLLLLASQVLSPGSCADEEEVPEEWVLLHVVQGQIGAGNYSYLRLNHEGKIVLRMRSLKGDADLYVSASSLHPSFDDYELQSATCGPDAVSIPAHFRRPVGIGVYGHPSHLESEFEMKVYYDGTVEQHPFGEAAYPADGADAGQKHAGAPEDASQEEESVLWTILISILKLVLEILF
UniProt P67870, sequence (P67870 whole entry, looked up): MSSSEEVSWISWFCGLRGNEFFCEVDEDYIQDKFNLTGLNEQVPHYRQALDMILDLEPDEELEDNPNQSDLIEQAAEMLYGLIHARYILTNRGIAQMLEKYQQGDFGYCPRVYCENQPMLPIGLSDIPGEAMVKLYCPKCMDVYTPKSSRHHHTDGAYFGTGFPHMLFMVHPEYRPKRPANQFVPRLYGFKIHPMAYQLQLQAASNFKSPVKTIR
UniProt Q8WUX2, sequence (Q8WUX2 whole entry, looked up): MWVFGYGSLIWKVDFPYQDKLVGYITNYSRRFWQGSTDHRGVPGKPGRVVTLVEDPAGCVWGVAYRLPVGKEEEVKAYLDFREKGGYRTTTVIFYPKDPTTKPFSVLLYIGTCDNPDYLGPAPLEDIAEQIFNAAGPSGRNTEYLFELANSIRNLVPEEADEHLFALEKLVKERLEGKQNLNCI
UniProt Q8N1A6, sequence (Q8N1A6 whole entry, looked up): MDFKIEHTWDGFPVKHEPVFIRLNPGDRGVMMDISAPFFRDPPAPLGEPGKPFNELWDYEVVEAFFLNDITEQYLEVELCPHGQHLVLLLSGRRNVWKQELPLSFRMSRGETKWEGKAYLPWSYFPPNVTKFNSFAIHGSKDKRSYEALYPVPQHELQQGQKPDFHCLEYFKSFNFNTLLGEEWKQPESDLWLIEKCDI
UniProt Q5RI15, sequence (Q5RI15 whole entry, looked up): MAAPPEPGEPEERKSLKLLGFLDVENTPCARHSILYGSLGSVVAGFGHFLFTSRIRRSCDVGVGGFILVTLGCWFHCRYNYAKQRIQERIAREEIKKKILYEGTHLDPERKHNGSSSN
UniProt P19784, sequence (P19784 whole entry, looked up): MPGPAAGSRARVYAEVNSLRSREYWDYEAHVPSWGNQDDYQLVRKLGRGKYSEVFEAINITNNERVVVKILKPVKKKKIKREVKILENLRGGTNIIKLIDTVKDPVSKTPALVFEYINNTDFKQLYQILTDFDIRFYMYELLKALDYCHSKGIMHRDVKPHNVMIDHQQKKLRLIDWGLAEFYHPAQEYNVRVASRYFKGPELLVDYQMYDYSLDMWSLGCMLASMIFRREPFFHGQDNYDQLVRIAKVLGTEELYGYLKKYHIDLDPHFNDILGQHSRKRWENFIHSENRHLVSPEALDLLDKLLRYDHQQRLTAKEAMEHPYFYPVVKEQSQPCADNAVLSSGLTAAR
UniProt P35790, sequence (P35790 whole entry, looked up): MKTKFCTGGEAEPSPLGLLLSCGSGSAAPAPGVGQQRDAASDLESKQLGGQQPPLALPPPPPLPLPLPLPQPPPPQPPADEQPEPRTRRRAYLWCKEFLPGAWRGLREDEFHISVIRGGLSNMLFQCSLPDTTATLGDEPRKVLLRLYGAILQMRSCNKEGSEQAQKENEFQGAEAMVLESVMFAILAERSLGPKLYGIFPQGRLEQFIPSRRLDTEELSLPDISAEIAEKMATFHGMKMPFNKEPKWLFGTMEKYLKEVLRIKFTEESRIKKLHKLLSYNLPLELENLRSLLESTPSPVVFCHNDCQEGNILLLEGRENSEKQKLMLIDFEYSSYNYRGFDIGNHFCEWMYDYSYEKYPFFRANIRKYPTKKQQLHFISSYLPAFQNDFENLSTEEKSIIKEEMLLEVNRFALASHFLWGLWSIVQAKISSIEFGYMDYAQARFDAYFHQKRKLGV
UniProt Q5JTJ3, sequence (Q5JTJ3 whole entry, looked up): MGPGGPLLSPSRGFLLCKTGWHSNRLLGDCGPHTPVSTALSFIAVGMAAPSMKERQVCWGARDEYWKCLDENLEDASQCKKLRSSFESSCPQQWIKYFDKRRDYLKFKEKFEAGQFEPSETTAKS
UniProt Q13137, sequence (Q13137 whole entry, looked up): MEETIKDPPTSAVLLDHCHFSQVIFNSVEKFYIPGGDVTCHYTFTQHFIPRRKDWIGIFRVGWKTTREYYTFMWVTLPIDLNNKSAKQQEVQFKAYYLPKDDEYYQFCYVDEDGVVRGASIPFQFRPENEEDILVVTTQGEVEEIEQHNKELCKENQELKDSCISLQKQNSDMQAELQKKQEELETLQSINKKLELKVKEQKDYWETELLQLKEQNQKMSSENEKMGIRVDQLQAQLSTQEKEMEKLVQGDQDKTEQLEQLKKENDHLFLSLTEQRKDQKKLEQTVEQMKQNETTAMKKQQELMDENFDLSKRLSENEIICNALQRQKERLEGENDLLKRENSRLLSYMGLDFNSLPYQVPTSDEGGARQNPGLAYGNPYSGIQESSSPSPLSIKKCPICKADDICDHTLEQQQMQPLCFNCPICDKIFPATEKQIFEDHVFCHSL
UniProt Q7L3B6, sequence (Q7L3B6 whole entry, looked up): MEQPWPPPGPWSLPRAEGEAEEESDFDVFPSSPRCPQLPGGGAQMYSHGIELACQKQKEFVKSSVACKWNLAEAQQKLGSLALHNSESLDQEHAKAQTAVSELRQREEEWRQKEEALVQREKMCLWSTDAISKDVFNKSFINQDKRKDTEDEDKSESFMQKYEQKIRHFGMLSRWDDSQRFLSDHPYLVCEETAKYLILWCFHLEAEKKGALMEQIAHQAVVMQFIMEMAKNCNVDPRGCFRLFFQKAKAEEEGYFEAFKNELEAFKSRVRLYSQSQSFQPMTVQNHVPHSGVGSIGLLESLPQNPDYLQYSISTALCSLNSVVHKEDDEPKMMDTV
UniProt Q9Y6H1, sequence (Q9Y6H1 whole entry, looked up): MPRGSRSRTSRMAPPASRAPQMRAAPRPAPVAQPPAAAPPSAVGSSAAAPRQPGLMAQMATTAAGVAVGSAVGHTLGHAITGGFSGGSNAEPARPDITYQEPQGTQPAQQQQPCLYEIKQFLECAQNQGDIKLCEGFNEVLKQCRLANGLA
UniProt Q8N4S0, sequence (Q8N4S0 whole entry, looked up): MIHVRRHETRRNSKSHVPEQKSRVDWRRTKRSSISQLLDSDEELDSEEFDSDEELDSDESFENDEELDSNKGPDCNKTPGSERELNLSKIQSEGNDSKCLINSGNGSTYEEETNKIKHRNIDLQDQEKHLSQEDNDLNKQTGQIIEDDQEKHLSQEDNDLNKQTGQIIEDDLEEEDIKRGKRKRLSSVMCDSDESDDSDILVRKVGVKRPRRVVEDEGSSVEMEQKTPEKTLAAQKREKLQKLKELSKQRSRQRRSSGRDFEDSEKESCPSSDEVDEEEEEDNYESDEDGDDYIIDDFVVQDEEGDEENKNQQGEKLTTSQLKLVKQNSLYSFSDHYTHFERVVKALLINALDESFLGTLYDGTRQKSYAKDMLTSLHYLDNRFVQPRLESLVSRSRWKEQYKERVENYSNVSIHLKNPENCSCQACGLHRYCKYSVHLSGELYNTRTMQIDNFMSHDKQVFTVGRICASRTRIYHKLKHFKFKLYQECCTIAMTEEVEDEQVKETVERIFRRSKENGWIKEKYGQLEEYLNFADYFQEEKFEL
UniProt P10606, sequence (P10606 whole entry, looked up): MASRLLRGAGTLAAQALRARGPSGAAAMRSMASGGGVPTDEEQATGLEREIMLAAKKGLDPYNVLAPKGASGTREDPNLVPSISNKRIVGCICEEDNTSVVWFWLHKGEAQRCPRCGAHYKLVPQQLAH

For CSK (UniProt P41240), which log2 fold change is on record?
The log2 fold change was 0.013.

With CPQ (UniProt Q9Y646) as the target, how does the log2 fold change read?
The log2 fold change was 0.011.

Which log2 fold change does the source give for CTBS (UniProt Q01459) here?
The log2 fold change was 0.049.

For CLCN3 (UniProt P51790), which log2 fold change is on record?
The log2 fold change was -0.003.

For COA6 isoform 2 (UniProt Q5JTJ3), which log2 fold change is on record?
Its log2 fold change is 0.004.

CHKA (UniProt P35790) was tested. Which log2 fold change did it give?
Its log2 fold change is 0.021.

Which log2 fold change does the source give for C19orf53 (UniProt Q9UNZ5) here?
Its log2 fold change is 0.099.

Which log2 fold change does the source give for CCNT2 (UniProt O60583) here?
The log2 fold change was -0.05.

For CSE1L (UniProt P55060), which log2 fold change is on record?
The log2 fold change was -0.003.

For CNOT7 (UniProt Q9UIV1), which log2 fold change is on record?
Its log2 fold change is 0.122.

CLN3 (UniProt Q13286) was tested. Which log2 fold change did it give?
The log2 fold change was 0.065.

Which log2 fold change does the source give for CA1 (UniProt P00915) here?
Its log2 fold change is 0.018.

CCNDBP1 (UniProt O95273) was tested. Which log2 fold change did it give?
Its log2 fold change is 0.029.

How did the log2 fold change turn out when CNOT4 isoform 6 (UniProt O95628) was run?
The log2 fold change was -0.008.

Which log2 fold change does the source give for CAD (UniProt P27708) here?
The log2 fold change was -0.089.

Which log2 fold change does the source give for CCDC82 (UniProt Q8N4S0) here?
The log2 fold change was 0.021.

For CCNB1 (UniProt P14635), which log2 fold change is on record?
Its log2 fold change is -0.015.

For CRKL (UniProt P46109), which log2 fold change is on record?
The log2 fold change was 0.014.

For CNDP2 (UniProt Q96KP4), which log2 fold change is on record?
Its log2 fold change is 0.03.

With CPT2 (UniProt P23786) as the target, how does the log2 fold change read?
The log2 fold change was 0.206.

For CDK6 (UniProt Q00534), which log2 fold change is on record?
Its log2 fold change is 0.036.

Which log2 fold change does the source give for CS (UniProt F8VU34) here?
The log2 fold change was 0.063.

For CA8 (UniProt P35219), which log2 fold change is on record?
Its log2 fold change is 0.094.

CALCOCO2 isoform 4 (UniProt Q13137) was tested. Which log2 fold change did it give?
The log2 fold change was 0.005.

For COX5B (UniProt P10606), which log2 fold change is on record?
The log2 fold change was 0.005.

For COX20 isoform 2 (UniProt Q5RI15), which log2 fold change is on record?
The log2 fold change was -0.022.

C6orf120 (UniProt Q7Z4R8) was tested. Which log2 fold change did it give?
The log2 fold change was -0.013.

With CDK17 isoform 2 (UniProt Q00537) as the target, how does the log2 fold change read?
Its log2 fold change is 0.067.

How did the log2 fold change turn out when CASC3 (UniProt O15234) was run?
The log2 fold change was 0.485 (active).

For CLPTM1L (UniProt Q96KA5), which log2 fold change is on record?
The log2 fold change was -0.025.

How did the log2 fold change turn out when CETN3 (UniProt O15182) was run?
Its log2 fold change is 0.025.

How did the log2 fold change turn out when CDC37L1 (UniProt Q7L3B6) was run?
The log2 fold change was 0.042.

Which log2 fold change does the source give for CPD (UniProt O75976) here?
The log2 fold change was 0.011.

CCNK isoform 4 (UniProt O75909) was tested. Which log2 fold change did it give?
The log2 fold change was 0.037.

CRLS1 (UniProt Q9UJA2) was tested. Which log2 fold change did it give?
Its log2 fold change is -0.036.

Which log2 fold change does the source give for COX6B1 (UniProt P14854) here?
Its log2 fold change is 0.078.

How did the log2 fold change turn out when CDC42BPA isoform 6 (UniProt Q5VT25) was run?
The log2 fold change was 0.112.

Which log2 fold change does the source give for CFAP47 (UniProt Q6ZTR5) here?
The log2 fold change was -0.052.

For CAVIN1 (UniProt Q6NZI2), which log2 fold change is on record?
Its log2 fold change is 0.076.

With CSNK1D (UniProt P48730) as the target, how does the log2 fold change read?
The log2 fold change was 0.109.

How did the log2 fold change turn out when COQ7 (UniProt Q99807) was run?
The log2 fold change was 0.026.

For CLCN3 isoform 2 (UniProt P51790), which log2 fold change is on record?
The log2 fold change was -0.039.

For CDK5RAP1 (UniProt Q96SZ6), which log2 fold change is on record?
The log2 fold change was 0.03.

With CCDC167 (UniProt Q9P0B6) as the target, how does the log2 fold change read?
Its log2 fold change is 0.034.

For CHAC2 (UniProt Q8WUX2), which log2 fold change is on record?
Its log2 fold change is 0.323.

For C19orf54 (UniProt Q5BKX5), which log2 fold change is on record?
Its log2 fold change is 0.17.

For CMTR1 (UniProt Q8N1G2), which log2 fold change is on record?
Its log2 fold change is -0.016.

With CDK12 (UniProt Q9NYV4) as the target, how does the log2 fold change read?
The log2 fold change was 0.058.

How did the log2 fold change turn out when CSTF3 (UniProt Q12996) was run?
Its log2 fold change is -0.064.

How did the log2 fold change turn out when COPS3 (UniProt Q9UNS2) was run?
The log2 fold change was 0.011.

Which log2 fold change does the source give for CLPX (UniProt O76031) here?
The log2 fold change was -0.002.

With CNOT4 isoform 9 (UniProt O95628) as the target, how does the log2 fold change read?
Its log2 fold change is 0.02.

How did the log2 fold change turn out when CCAR2 isoform 2 (UniProt Q8N163) was run?
Its log2 fold change is -0.014.

Which log2 fold change does the source give for CRTC2 (UniProt Q53ET0) here?
Its log2 fold change is -0.038.

CCAR1 (UniProt Q8IX12) was tested. Which log2 fold change did it give?
Its log2 fold change is -0.015.

CCDC59 (UniProt Q9P031) was tested. Which log2 fold change did it give?
The log2 fold change was 0.002.

Which log2 fold change does the source give for COX7C (UniProt P15954) here?
Its log2 fold change is -0.074.

Which log2 fold change does the source give for CDC123 (UniProt O75794) here?
Its log2 fold change is -0.081.

Which log2 fold change does the source give for CNOT1 (UniProt A5YKK6) here?
The log2 fold change was 0.014.

How did the log2 fold change turn out when C4orf33 (UniProt Q8N1A6) was run?
The log2 fold change was 0.082.

Which log2 fold change does the source give for CHCHD2 (UniProt Q9Y6H1) here?
Its log2 fold change is 0.028.

How did the log2 fold change turn out when CSTF2 (UniProt P33240) was run?
Its log2 fold change is 0.022.

Which log2 fold change does the source give for CDC42BPB (UniProt Q9Y5S2) here?
Its log2 fold change is -0.245.

Which log2 fold change does the source give for CPSF3 (UniProt Q9UKF6) here?
The log2 fold change was 0.

CSNK2A2 (UniProt P19784) was tested. Which log2 fold change did it give?
The log2 fold change was 0.096.

With CD81 (UniProt P60033) as the target, how does the log2 fold change read?
The log2 fold change was 0.019.

Which log2 fold change does the source give for CRYM-AS1 (UniProt A6NIL9) here?
Its log2 fold change is -0.459.

CASP10 isoform 4 (UniProt Q92851) was tested. Which log2 fold change did it give?
The log2 fold change was 0.06.

With CDK4 (UniProt P11802) as the target, how does the log2 fold change read?
The log2 fold change was -0.069.

With CDK11B (UniProt P21127) as the target, how does the log2 fold change read?
Its log2 fold change is 0.14.

Which log2 fold change does the source give for CKB (UniProt P12277) here?
The log2 fold change was 0.063.

Which log2 fold change does the source give for CNN2 (UniProt Q99439) here?
Its log2 fold change is -0.011.

For CDC25B isoform 4 (UniProt P30305), which log2 fold change is on record?
Its log2 fold change is -0.013.

How did the log2 fold change turn out when COQ9 (UniProt O75208) was run?
The log2 fold change was -0.022.

How did the log2 fold change turn out when CSNK2B (UniProt P67870) was run?
The log2 fold change was 0.077.
